{"source": "PubChem BioAssay AID2796", "about": "(The Scripps Research Institute Molecular Screening Center, 2010)", "note": "Out of some 320,000 compounds screened, about 8,000 (2.5%) were called active. Rule as the data show it: active = activation above about 47%; inactive = the rest. Only a selection was taken, and actives are over-represented in it overall."}
{"target": "Aryl hydrocarbon receptor (Homo sapiens) (UniProt P35869)", "sequence (P35869 whole entry, looked up)": "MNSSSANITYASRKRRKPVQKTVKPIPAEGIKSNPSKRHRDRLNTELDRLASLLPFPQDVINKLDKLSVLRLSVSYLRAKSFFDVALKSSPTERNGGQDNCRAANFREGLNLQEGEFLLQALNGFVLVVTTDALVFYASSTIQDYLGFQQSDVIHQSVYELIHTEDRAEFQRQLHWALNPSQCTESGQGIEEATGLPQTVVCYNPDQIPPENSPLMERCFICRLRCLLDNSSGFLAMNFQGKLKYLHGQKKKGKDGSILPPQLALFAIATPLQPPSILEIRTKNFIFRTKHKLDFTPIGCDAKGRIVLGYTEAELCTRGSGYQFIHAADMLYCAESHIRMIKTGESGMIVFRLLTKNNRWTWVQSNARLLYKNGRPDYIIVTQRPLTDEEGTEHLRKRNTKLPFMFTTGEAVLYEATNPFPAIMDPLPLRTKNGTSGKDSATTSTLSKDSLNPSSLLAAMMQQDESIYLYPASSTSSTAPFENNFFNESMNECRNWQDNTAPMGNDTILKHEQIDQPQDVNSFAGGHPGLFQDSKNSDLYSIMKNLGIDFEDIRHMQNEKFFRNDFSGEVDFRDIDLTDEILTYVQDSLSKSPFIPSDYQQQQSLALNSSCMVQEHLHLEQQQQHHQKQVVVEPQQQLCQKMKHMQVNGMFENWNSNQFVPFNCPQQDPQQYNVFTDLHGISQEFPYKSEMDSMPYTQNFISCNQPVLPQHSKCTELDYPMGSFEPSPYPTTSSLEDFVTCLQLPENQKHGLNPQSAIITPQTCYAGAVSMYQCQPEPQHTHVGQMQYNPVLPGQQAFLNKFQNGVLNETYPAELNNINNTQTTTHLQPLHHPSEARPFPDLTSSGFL", "test": "AHR activators, primary screen, cell-based, luminescence, luciferase reporter, human (AID 2796);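 also: 0% = vehicle wells and 100% = reference agonist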", "details": "AHR-responsive luciferase reporter cells, at 5 µM, active compounds read high"}
{"smiles": "CCN1CCN(C(=O)CN(C)S(=O)(=O)c2ccc3ccccc3c2)CC1", "activation": "-1.56% (inactive)"}
{"smiles": "C=CCNc1nc(C)nc(OC)n1", "activation": "-0.26% (inactive)"}
{"smiles": "Cc1cc(Br)ccc1NC(=O)c1cnc(N2CCN(c3ccccn3)CC2)c2ccccc12", "activation": "20.2% (inactive)"}
{"smiles": "COC(=O)c1c(NC(C)=O)sc(C(=O)Nc2ccccc2OC)c1C", "activation": "47.1% (active)"}
{"smiles": "Brc1ccc2c(c1)[C@H]1OCC[C@H]1[C@@H](c1cccs1)N2", "activation": "77.4% (active)"}
{"smiles": "CC(=O)Nc1ccc(NC(=O)CCCNC(=O)c2ccc(Cl)cc2)cc1", "activation": "1.47% (inactive)"}
{"smiles": "O=C(NCc1ccc2c(c1)OCO2)C(=O)NCC1OCCN1S(=O)(=O)c1ccc(F)cc1", "note": "(configuration not stated)", "activation": "1.35% (inactive)"}
{"smiles": "CN(C)NC(=O)c1csnc1-c1c(Cl)cccc1Cl", "activation": "1.27% (inactive)"}
{"smiles": "Cc1nnc(SCC(=O)NC(=O)NC2CCCC2)n1N", "activation": "1.5% (inactive)"}
{"smiles": "CCn1c2ccccc2c2cc(CC(N)=O)ccc21", "activation": "1.45% (inactive)"}
{"smiles": "Cc1ccc(NC(=O)c2sc3nc(N)c(C#N)cc3c2N)cc1", "activation": "115% (active)"}
{"smiles": "N#Cc1nc(-c2cccc3ccccc23)oc1N", "activation": "-2.82% (inactive)"}
{"smiles": "CCCCCc1ccc(-c2ccc(C(=O)O)cc2)nc1", "activation": "-9.97% (inactive)"}
{"smiles": "Cc1nc2ccccc2n1CC(=O)N/N=C/c1cccnc1", "activation": "2.29% (inactive)"}
{"smiles": "CCOC(=O)c1cccc(NC(=O)C2CCCN(S(=O)(=O)c3cnc[nH]3)C2)c1", "note": "(configuration not stated)", "activation": "0.81% (inactive)"}
{"smiles": "COc1ccc(S(=O)(=O)N2CCCCC2)cc1NC(=O)COc1ccccc1", "activation": "-0.98% (inactive)"}
{"smiles": "Cc1ccc(NC2CCCN(C(=O)CCc3cn[nH]c3)C2)cc1C", "note": "(configuration not stated)", "activation": "11.1% (inactive)"}
{"smiles": "Cc1ncn2cc(-c3ccc(Cl)cc3Cl)[nH]c(=O)c12", "activation": "56.5% (active)"}
{"smiles": "O=C(Nc1cc(C(F)(F)F)ccc1Cl)c1cc(C2CC2)on1", "activation": "20.4% (inactive)"}
{"smiles": "CCOC(=O)N1CCC(Nc2c(NCCCN3CCN(c4ccc(OC)cc4)CC3)c(=O)c2=O)CC1", "activation": "1.99% (inactive)"}
{"smiles": "Cc1cc(C)c(/C=C2\\C(=O)Nc3ccccc32)[nH]1", "activation": "47% (active)"}
{"smiles": "Cc1sc2ncnc(N3CCC(C(=O)Nc4nc5ccc(Cl)cc5s4)CC3)c2c1C", "activation": "12.5% (inactive)"}
{"smiles": "N#Cc1ccc(C2N=C(c3ccccc3)NO2)cc1", "note": "(configuration not stated)", "activation": "0.8% (inactive)"}
{"smiles": "Cc1cc(C(=O)NNC(=O)CCC2CCCCC2)c(C)o1", "activation": "1.65% (inactive)"}
{"smiles": "COc1cc(C)ccc1OCC(=O)OCC(=O)c1ccc[nH]1", "activation": "-3.4% (inactive)"}
{"smiles": "O=[N+]([O-])c1ccc2c(c1)Nc1nc3ccccc3nc1N2", "activation": "36.9% (inactive)"}
{"smiles": "CCOC(=O)c1cc2c(=O)[nH]c(C(Cl)(Cl)Cl)nc2o1", "activation": "-0.93% (inactive)"}
{"smiles": "CC(C)N1CCc2c(sc(NC(=O)Cc3ccccc3)c2C#N)C1", "activation": "43.6% (inactive)"}
{"smiles": "COCCCNc1nc2c(-c3cccc(C(F)(F)F)c3)nnn2c2ccccc12", "activation": "29% (inactive)"}
{"smiles": "COc1ccc(NC(=O)CSc2nnc(C3CC3)n2C)cc1S(=O)(=O)N1CCCCC1", "activation": "-0.33% (inactive)"}
{"smiles": "C/C(=N\\NC(=S)NC1CCCCC1)c1ccc(C)o1", "activation": "8.26% (inactive)"}
{"smiles": "CC(C)C[C@H](CO)Nc1nc(N(C)c2cccc(Cl)c2)c2ncn(C(C)C)c2n1", "activation": "14.5% (inactive)"}
{"smiles": "CC(C)CCN1CCN(Cc2ccc(C(F)(F)F)cc2)CC1CCO", "note": "(configuration not stated)", "activation": "1.42% (inactive)"}
{"smiles": "COc1ccc(OC)c(-n2cc3c(=O)n(C)c(=O)n(C)c3c2)c1", "activation": "64.9% (active)"}
{"smiles": "C=CCn1cc(Cl)cc(C(=O)Nc2ccccc2)c1=O", "activation": "50.9% (active)"}
{"smiles": "COCCNC(=O)c1ccc(S(=O)(=O)c2ccc(Cl)cc2)c(NC(C)=O)c1", "activation": "5.01% (inactive)"}
{"smiles": "O=C(Nc1ccc(NC(=O)c2ccc3c(c2)OCO3)cc1)c1cccc(Cl)c1", "activation": "-2.05% (inactive)"}
{"smiles": "O=C(Nc1ccccc1F)c1ccc2c(c1)OCO2", "activation": "7.6% (inactive)"}
{"smiles": "CN(C)CCCNC(=S)N1CCC(c2nc3ccccc3[nH]2)CC1", "activation": "-0.37% (inactive)"}
{"smiles": "CCOC(=O)CSc1ccccn1", "activation": "-0.06% (inactive)"}
{"smiles": "COc1cccc(/C=C/c2ccc3ccccc3n2)c1OC(C)=O", "activation": "8.53% (inactive)"}
{"smiles": "Cc1ccc(CNCc2ccc3c(c2)OCO3)c(C)c1", "activation": "2.41% (inactive)"}
{"smiles": "O=C(Nc1cccc(NC(=O)c2cccc(F)c2)c1)c1ccccc1", "activation": "26.6% (inactive)"}
{"smiles": "COc1ccc(C(=O)Nc2ccccc2C(=O)N/N=C/c2ccccc2OC)cc1", "activation": "103% (active)"}
{"smiles": "O=C(O)c1cccc2c1C(=O)N(C1CCCC1)C2", "activation": "-3.11% (inactive)"}
{"smiles": "Cc1cc(C)nc(SCc2cn3c(C)cc(C)nc3n2)n1", "activation": "7.09% (inactive)"}
{"smiles": "CCCCc1ccc(NC(=O)NCc2cccnc2)cc1", "activation": "7.22% (inactive)"}
{"smiles": "C/C=C(\\C)C(=O)N1CC2(CC(c3cccc(NC(=O)CCCCC)c3)=NO2)C[C@@H]1C(N)=O", "note": "(some centres not stated)", "activation": "2.15% (inactive)"}
{"smiles": "CN(CCc1ccccc1)C(=O)c1cccc(NC(=O)Cc2ccc([N+](=O)[O-])cc2)c1", "activation": "-0.06% (inactive)"}
{"smiles": "Cc1cc2c(cc1S(=O)(=O)NCc1ccc(Cl)cc1)OCC(=O)N2", "activation": "1% (inactive)"}
{"smiles": "COC(=O)C1=C(C)N(c2ccc(C)cc2)/C(=C/c2ccc(O)cc2)C1=O", "activation": "2.06% (inactive)"}
{"smiles": "Clc1ccc(Cc2nnc(-c3cccs3)o2)cc1", "activation": "-4.17% (inactive)"}
{"smiles": "COc1cc(C)nc(N2CCCC(C(=O)NCC(C)C)C2)n1", "note": "(configuration not stated)", "activation": "5.81% (inactive)"}
{"smiles": "Cn1nc(-c2ccccc2)c2cc([N+](=O)[O-])ccc21", "activation": "67.7% (active)"}
{"smiles": "O=C(/C=C/c1ccc(Cl)cc1)NCCCn1ccnc1", "activation": "7.43% (inactive)"}
{"smiles": "Cc1ccc(Nc2nnc(SCC(=O)c3cc4ccccc4o3)s2)cc1C", "activation": "52.8% (active)"}
{"smiles": "CCOP(=O)(OCC)C(Nc1ccc([N+](=O)[O-])cc1)c1ccc(Cl)cc1", "note": "(configuration not stated)", "activation": "0.69% (inactive)"}
{"smiles": "O=C(COC(=O)C1CCCO1)Nc1nc(-c2ccc(F)cc2)cs1", "note": "(configuration not stated)", "activation": "-1.85% (inactive)"}
{"smiles": "O=C(Cn1cnc2ccccc2c1=O)NCC1COc2ccccc2O1", "note": "(configuration not stated)", "activation": "0.29% (inactive)"}
{"smiles": "CC1CCN(C(=S)c2cccc([N+](=O)[O-])c2)CC1", "activation": "-3.58% (inactive)"}
{"smiles": "Cc1ccc(NC(=O)c2cnc(SCC(=O)NCC3CCCO3)n(C)c2=O)cc1", "note": "(configuration not stated)", "activation": "16.3% (inactive)"}
{"smiles": "Cc1c(C(=O)Nc2ccccn2)oc2ccc(Br)cc12", "activation": "49.7% (active)"}
{"smiles": "Cc1cccc[n+]1CC(=O)c1ccccc1", "activation": "1.77% (inactive)"}
{"smiles": "COc1ccc2c(c1)CCC/C2=N\\OC(=O)c1ccccc1F", "activation": "2.52% (inactive)"}
{"smiles": "N#CC1=C(N)Oc2c(ccc3cccnc23)C1c1ccncc1", "note": "(configuration not stated)", "activation": "-0.63% (inactive)"}
{"smiles": "Cc1nn(-c2ccccc2)c2[nH]c(C(F)(F)F)cc(=O)c12", "activation": "80.4% (active)"}
{"smiles": "CCN(c1ccccc1)S(=O)(=O)c1ccc2[nH]c(=O)[nH]c2c1", "activation": "7.41% (inactive)"}
{"smiles": "COc1cc(NC(=O)COC(=O)c2cnc(C)cn2)c(C)cc1[N+](=O)[O-]", "activation": "49.4% (active)"}
{"smiles": "Cn1c(=O)c2c(ncn2CC(COCc2ccccc2Cl)OCc2ccccc2Cl)n(C)c1=O", "note": "(configuration not stated)", "activation": "0.3% (inactive)"}
{"smiles": "Cc1noc(C)c1S(=O)(=O)N(C)C[C@H]1Oc2ccc(NC(=O)C3CCCCC3)cc2C(=O)N([C@H](C)CO)C[C@@H]1C", "activation": "-1.72% (inactive)"}
{"smiles": "NC(=O)c1oc2ccccc2c1NC(=O)Cc1ccccc1", "activation": "0.99% (inactive)"}
{"smiles": "O=C(NC(=S)Nc1ccc(Br)cc1F)C1CCCCC1", "activation": "-1.21% (inactive)"}
{"smiles": "C=CCSc1nnc(Cn2c(=O)sc3ccccc32)n1C", "activation": "0.37% (inactive)"}
{"smiles": "CC(C)(C)c1ccc(SCCc2ccncc2)cc1", "activation": "14.1% (inactive)"}
{"smiles": "CC(Sc1nnc(COc2ccccc2)n1-c1ccccc1)C(=O)O", "note": "(configuration not stated)", "activation": "-2.4% (inactive)"}
{"smiles": "CC(=O)N1c2ccc(S(=O)(=O)N3CCCC(C(=O)Nc4ccc(C)cc4C)C3)cc2CC1C", "note": "(configuration not stated)", "activation": "0.6% (inactive)"}
{"smiles": "CCc1ccc(Oc2nc([N+](=O)[O-])nn2C)cc1", "activation": "-3.57% (inactive)"}
{"smiles": "O=C(OCC(=O)N1CCN(C(=O)c2ccco2)CC1)c1cccc(O)c1", "activation": "4.27% (inactive)"}
{"smiles": "CC(C)C(C(=O)NCc1ccco1)N(CC1CCCO1)C(=O)CNS(=O)(=O)c1ccc(F)cc1", "note": "(configuration not stated)", "activation": "-0.85% (inactive)"}
{"smiles": "CCCCC(CC)CNCc1cccn1CCN1CCOCC1", "note": "(configuration not stated)", "activation": "1.27% (inactive)"}
{"smiles": "CCOC(=O)C1CCN(C(=O)CN2C(=O)NC(C)(c3ccc4cc(OC)ccc4c3)C2=O)CC1", "note": "(configuration not stated)", "activation": "0.29% (inactive)"}
{"smiles": "O=C1C2C3C=CC(C4CC34)C2C(=O)N1c1nccs1", "note": "(configuration not stated)", "activation": "0.87% (inactive)"}
{"smiles": "O=C(NNC(=S)NC(=O)c1cn(-c2ccccc2)nc1-c1ccccc1)c1ccncc1", "activation": "12.3% (inactive)"}
{"smiles": "Cc1ccc(F)cc1NC(=O)CSCc1c(C)noc1C", "activation": "-0.17% (inactive)"}
{"smiles": "Cc1cccc2cc(CN(Cc3nnnn3Cc3ccccc3)C3CCCC3)c(=O)[nH]c12", "activation": "12.9% (inactive)"}
{"smiles": "CSCCC1NC2(C(=O)Nc3ccc(Cl)cc32)[C@@H]2C(=O)N(C3CCCC3)C(=O)[C@H]12", "note": "(some centres not stated)", "activation": "8.17% (inactive)"}
{"smiles": "Cc1cccc(-c2oc3ccc(-c4ccc5c(c4)OCO5)cc3c2C#Cc2cncn2C)c1", "activation": "26.5% (inactive)"}
{"smiles": "CCCNC(=S)NC1CC2CCCC(C1)N2CC(C)C", "note": "(configuration not stated)", "activation": "2.13% (inactive)"}
{"smiles": "Cc1cccc(/C=N/NC(=O)CNc2cccc3ccccc23)n1", "activation": "46% (inactive)"}
{"smiles": "CCOC(=O)N1CCN(C(=O)c2ccc3nc4cc(Cl)ccc4c(=O)n3c2)CC1", "activation": "5.36% (inactive)"}
{"smiles": "S=c1nc2ccccc2c2nc(-c3cccnc3)[nH]n12", "activation": "83.8% (active)"}
{"smiles": "COc1ccc(-c2sc3ccc(OC)cc3c2C#Cc2ccccn2)cc1", "activation": "70.4% (active)"}
{"smiles": "CCOC(=O)C(=Cc1ccccc1OC)C(=O)OCC", "activation": "-3.1% (inactive)"}
{"smiles": "O=S(=O)(NCC1CCCO1)c1cnc(Cl)c(Cl)c1", "note": "(configuration not stated)", "activation": "-2.6% (inactive)"}
{"smiles": "CCCc1c(C(=O)Nc2ccc(F)cc2)cnn1-c1ccccc1", "activation": "69.9% (active)"}
{"smiles": "COc1ccccc1N(C)S(=O)(=O)c1ccc(Cl)c(C(=O)Nc2ccncc2)c1", "activation": "17.1% (inactive)"}
{"smiles": "C(=N\\Nc1ccc2ccccc2n1)/c1ccc2c(c1)OCO2", "activation": "101% (active)"}
